Measurements from PubChem BioAssay (Tox21).
Several values for one entry are separate records, joined by “and”; a condition that tells them apart may be missing. Identical values can stand only once. Results filed as inconclusive are left out. Some structures have more than one record in an assay (separate samples or runs), and their calls can disagree. Activity calls are given as the source filed them. Unless noted, the call rests on the fitted dose curve; in most records, active means well fitted curve in the direction sought with a large enough effect in the repeat runs; inconclusive means weak or mixed curves; inactive means no such curve, though single readings can be large; an effect the other way counts as inactive or inconclusive.

What was measured:
[1] = qHTS assay to identify small molecule antagonists of the estrogen related receptor (ERR) signaling pathway from Tox21 library (AID 1224848); further: nearly all actives have a fitted effect of over 50% in size; further: potency means the concentration at half of the fitted maximal effect
Method in brief: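 Cells: ERR line, 2,000/well; 6 h preincubation 37 C/5% CO2. Cpd in DMSO via pin tool; 18 h, 37 C. ONE-Glo, 30 min RT, luminescence.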

[2] = qHTS assay to identify small molecule agonists of the estrogen related receptor (ERR) signaling pathway from Tox21 library (AID 1224849; calls by dose curve; further: nearly all actives have a fitted effect of over 15% in size); conditions: ERR reporter cell line, ONE-Glo luciferase, 18 h
Method in brief: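 Agonist signal is luciferase luminescence from an ERR reporter cell line treated 18 h at 37 C with DMSO-dissolved compounds, read 30 min after ONE-Glo addition at room temperature.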

[3] = qHTS RealTime-Glo MT Cell Viability Assay in HepG2 cells - 24 hour (AID 1224867); further: nearly all actives have a fitted effect of over 50% in size; further: potency means the concentration at half of the fitted maximal effect
Method in brief: (§1)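 Tox21 10K library screened in qHTS format on HepG2 cells carrying RealTime-Glo reagents. Compounds were added after a 5 h preincubation, and the luminescent signal from continuous culture was measured repeatedly during 40 h treatment.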

[4] = qHTS RealTime-Glo MT Cell Viability Assay in HEK293 cells - 32 hour (AID 1224868); further: nearly all actives have a fitted effect of over 50% in size; further: potency means the concentration at half of the fitted maximal effect
Method in brief: (§2)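 Luminescence generated by NanoLuc from substrate produced by living HEK293 cells served as the viability signal. Each value reflects the reading at its stated time point during continuous 40 h compound exposure at 37 C.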

[5] = A CellTox Green Cytotoxicity Assay to monitor cytotoxicity in HEK293 cells - 0 hour (AID 1224869); further: nearly all actives have a fitted effect of over 50% in size
Method in brief: (§3)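 Cytotoxicity was tracked continuously in HEK293 cells by a DNA-binding dye excluded from viable cells. Compounds were transferred in DMSO 5 h after seeding; fluorescence was recorded at intervals up to 40 h.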

[6] = A CellTox Green Cytotoxicity Assay to monitor cytotoxicity in HEK293 cells - 40 hour (AID 1224871); further: nearly all actives have a fitted effect of over 45% in size; further: potency means the concentration at half of the fitted maximal effect
Method in brief: as §3

[7] = qHTS RealTime-Glo MT Cell Viability Assay in HEK293 cells - 16 hour (AID 1224872); further: nearly all actives have a fitted effect of over 50% in size; further: potency means the concentration at half of the fitted maximal effect
Method in brief: as §2

[8] = qHTS RealTime-Glo MT Cell Viability Assay in HepG2 cells - 8 hour (AID 1224873); further: nearly all actives have a fitted effect of over 55% in size; further: potency means the concentration at half of the fitted maximal effect
Method in brief: (§4)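 HepG2 cells mixed with RealTime-Glo MT reagents (NanoLuc plus cell-permeant prosubstrate) were seeded at 600 cells/well, incubated 5 h at 37 C/5% CO2, then pinned with compounds in DMSO; nonlytic luminescence tracked viability during 40 h treatment.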

[9] = qHTS RealTime-Glo MT Cell Viability Assay in HEK293 cells - 40 hour (AID 1224874); conditions: RealTime-Glo luminescence; max response: stronger effect = lower value; further: nearly all actives have a fitted effect of over 50% in size; further: potency means the concentration at half of the fitted maximal effect
Method in brief: (§5)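 Nonlytic bioluminescent viability monitoring. HEK293 at 600 cells/well with reagent; 5 h settle; compound transfer by pintool; plates held at 37 C and read at set time points.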

[10] = A CellTox Green Cytotoxicity Assay to monitor cytotoxicity in HEK293 cells - 24 hour (AID 1224875); further: nearly all actives have a fitted effect of over 45% in size; further: potency means the concentration at half of the fitted maximal effect
Method in brief: as §3

[11] = A CellTox Green Cytotoxicity Assay to monitor cytotoxicity in HepG2 cells - 16 hour (AID 1224876); further: nearly all actives have a fitted effect of over 45% in size; further: potency means the concentration at half of the fitted maximal effect
Method in brief: (§6)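 Real-time, homogeneous cytotoxicity readout: dead-cell DNA staining by CellTox Green in HepG2 monolayers, fluorescence measured at timed intervals up to 40 h of continuous compound exposure.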

[12] = qHTS RealTime-Glo MT Cell Viability Assay in HepG2 cells - 32 hour (AID 1224877); further: nearly all actives have a fitted effect of over 55% in size; further: potency means the concentration at half of the fitted maximal effect
Method in brief: as §1

[13] = A CellTox Green Cytotoxicity Assay to monitor cytotoxicity in HepG2 cells - 24 hour (AID 1224878); further: nearly all actives have a fitted effect of over 45% in size; further: potency means the concentration at half of the fitted maximal effect
Method in brief: as §6

[14] = qHTS RealTime-Glo MT Cell Viability Assay in HEK293 cells - 0 hour (AID 1224880)
Method in brief: as §5

[15] = A CellTox Green Cytotoxicity Assay to monitor cytotoxicity in HEK293 cells - 32 hour (AID 1224881); further: nearly all actives have a fitted effect of over 40% in size; further: potency means the concentration at half of the fitted maximal effect
Method in brief: as §3

[16] = qHTS assay to identify small molecule agonists of the hypoxia (HIF-1) signaling pathway (AID 1224846; active means well fitted activation curve with a large enough effect in the signal ratio in the repeat runs, not every such curve was filed as active; the % refers to the signal ratio)
Method in brief: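 Steps: seed ME-180 HRE-bla cells (2,000/well, 0.5% dialyzed FBS); incubate 5 hrs at 37C; pin-transfer compounds or DMSO; incubate 17 hrs; add LiveBLAzer B/G substrate CCF4-AM; measure reporter activation by FRET.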

[17] = qHTS assay to identify small molecule agonists of H2AX - cell viability counter screen (AID 1224847; calls by dose curve; further: nearly all actives have a fitted effect of over 30% in size; further: potency means the concentration at half of the fitted maximal effect)
Method in brief: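 Viability of CHO-K1 (wild type) cells after 3 hr compound exposure was measured by CellTiter-Glo luminescence.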

[18] = qHTS RealTime-Glo MT Cell Viability Assay in HepG2 cells - 40 hour (AID 1224870); further: nearly all actives have a fitted effect of over 50% in size; further: potency means the concentration at half of the fitted maximal effect
Method in brief: as §4

[19] = A CellTox Green Cytotoxicity Assay to monitor cytotoxicity in HepG2 cells - 40 hour (AID 1224879); further: nearly all actives have a fitted effect of over 40% in size; further: potency means the concentration at half of the fitted maximal effect
Method in brief: as §6
On the % scale 0 is the no-effect control and ±100 the full control effect.

CN(C)c1ccc(C(=C2C=CC(=[N+](C)C)C=C2)c2ccccc2)cc1
active: Potency [1] 596 nM [middle of 4 runs] | Potency [3] 11 µM and 8.49 µM and 7.56 µM | Potency [4] 2.13 µM [middle of 4 runs] | Potency [6] 17.4 µM and 9.52 µM and 10.7 µM | Potency [7] 3.01 µM [middle of 4 runs] | Potency [8] 17.4 µM and 21.3 µM and 19 µM | Potency [9] 1.34 µM [middle of 4 runs] | Potency [10] 19.5 µM [middle of 4 runs] | Potency [11] 9.77 µM and 9.52 µM and 7.56 µM | Potency [12] 7.56 µM [middle of 4 runs] | Potency [13] 6.74 µM [middle of 4 runs] | Potency [15] 15.1 µM [middle of 4 runs]
inactive: activity change, positive = activation ([2]; at 42.5 µM (top of the series)) -66.6% and -76.7% and -71.5% | activity change, positive = activation ([2]; at 92.4 µM (top of the series)) -71.3% | Potency [5] | Potency [14]

CCCOC(=O)c1cc(O)c(O)c(O)c1
inactive: Potency [16] | Potency [17] | activity change, positive = activation ([2]; at 92.4 µM (top of the series)) -50.8% and -46.2% | Potency [3] | Potency [5] | Potency [18] | Potency [6] | Potency [10] | Potency [11] | Potency [13] | Potency [19] | Potency [14] | Potency [15]
active: Potency [1] 48.3 µM and 54.5 µM | Potency [4] 38.9 µM | Potency [9] 48.7 µM and 38.9 µM

CCc1cc(C(C)(C)C)c(O)c(C(C)(C)C)c1
active: Potency [6] 21.9 µM | Potency [10] 21.9 µM | Potency [15] 21.9 µM
inactive: Potency [3] | Potency [4] | Potency [5] | Potency [18] | Potency [7] | max response [9] 1.58% and -10.1% | Potency [11] | Potency [13] | Potency [19] | Potency [14]

c1cc(C(c2ccc(OCC3CO3)cc2)C(c2ccc(OCC3CO3)cc2)c2ccc(OCC3CO3)cc2)ccc1OCC1CO1 (stereo not drawn)
inactive: Potency [16] | Potency [17] | Potency [1] | Potency [4] | Potency [5] | Potency [18] | Potency [6] | Potency [7] | max response [9] -1.63% | Potency [10] | Potency [11] | Potency [12] | Potency [13] | Potency [19] | Potency [14] | Potency [15]

COc1ccc(CCN2CCC(Nc3nc4ccccc4n3Cc3ccc(F)cc3)CC2)cc1
active: Potency [17] 32.6 µM | Potency [1] 12.5 µM and 26.6 µM | Potency [3] 17.8 µM and 13.4 µM | Potency [18] 15.8 µM and 10.7 µM | Potency [6] 11.2 µM and 23.9 µM | Potency [7] 8.9 µM and 9.52 µM | Potency [9] 5.62 µM and 10.7 µM | Potency [10] 17.8 µM and 23.9 µM | Potency [11] 31.6 µM and 21.3 µM | Potency [12] 15.8 µM and 10.7 µM | Potency [13] 19.9 µM and 9.52 µM | Potency [19] 15.8 µM and 8.49 µM | Potency [15] 14.1 µM and 23.9 µM
inactive: Potency [5] | Potency [14]

CCN(CC)CCOc1ccc(/C(=C(\Cl)c2ccccc2)c2ccccc2)cc1
active: Potency [17] 81.7 µM | Potency [4] 14.1 µM and 19 µM | Potency [18] 17.7 µM and 23.9 µM | Potency [6] 19.9 µM and 23.9 µM | Potency [7] 14.1 µM and 21.3 µM | Potency [9] 12.6 µM and 19 µM | Potency [10] 31.6 µM and 23.9 µM | Potency [11] 31.6 µM and 21.3 µM | Potency [12] 19.9 µM and 23.9 µM | Potency [13] 19.9 µM and 21.3 µM | Potency [19] 17.7 µM and 16.9 µM | Potency [15] 28.1 µM and 23.9 µM
inactive: Potency [5] | Potency [14]

OCCOCCN1CCN(C(c2ccccc2)c2ccc(Cl)cc2)CC1 (stereo not drawn)
inactive: Potency [5] | Potency [8] | max response [9] -17.5% | Potency [10] | Potency [14] | Potency [15]
9.64 µM (active) and inactive: Potency [7]
125 µM (active) and inactive: Potency [17]
6.08 µM (active) and inactive: Potency [4]
48.3 µM (active) and inactive: Potency [18]
38.4 µM (active) and inactive: Potency [11] | Potency [13]
active: Potency [9] 7.66 µM | Potency [19] 38.4 µM
54.2 µM (active) and inactive: Potency [6]

Nc1cc(Cl)c(-c2cc(Cl)c(N)cc2Cl)cc1Cl
inactive and 54.9 µM (active): Potency [11] | Potency [13]
active: Potency [17] 101 µM and 113 µM | Potency [1] 54.4 µM and 61.1 µM | Potency [7] 24.5 µM | Potency [9] 6.91 µM and 1.74 µM | Potency [19] 4.36 µM and 54.9 µM
inactive: activity change, positive = activation ([2]; at 92.4 µM (top of the series)) -76.8% and -62.3% | Potency [5] | Potency [18] | Potency [6] | Potency [8] | Potency [10] | Potency [14] | Potency [15]
